Shown are actives, neighbours in structure and some others; about 7.6% of the full set was active somewhere.
BRCA1 expr up: increases BRCA1 expression; MCF7-BRCA1-FFLuc reporter, luminescence, 48 h; response scale: scaled: vehicle 0%, 10 µM genistein 100%; Potency, µM (doses to about 46.1 µM), actives largely listed as activators; 380,000 compounds, 1.1% hits; also: nearly all actives have a fitted effect of over 80% in size
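Activators of BRCA1 expression were detected as increased firefly luciferase luminescence in engineered MCF7 cells after 48 h compound incubation. Signals were scaled to genistein 10 microM as full activation.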
Giardia killer: kills Giardia lamblia. Giardia lamblia trophozoite viability. activity change, % at 7.66 µM, hits read low. 340,000 compounds, 0.15% hits; in the data active = activity change below about -80%; inconclusive = between about -30% and that limit;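 also: parasites exposed to compound for two days anaerobically before the ATP read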
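Killing of trophozoites was scored by loss of ATP luminescence after a 48 hrs anaerobic exposure to compounds at 37 deg C, using 100 cells per well.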
ELG1 DNA repair: blocks ELG1-dependent DNA repair in HEK293T cells; 330,000 compounds, 2.3% hits; Potency, µM (titrated, usually from 46.1 µM), actives largely listed as inhibitors; HEK293T ELG1-luciferase reporter, luminescence, 16 h; DNA damage induced by 5-fluorouridine; AID 504467; also: nearly all actives have a fitted effect of over 55% in size
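Cells (2,000 per well) received 5-fluorouridine plus test compound or DMSO and were incubated 16 hr at 37 °C, 5% CO2. Luciferase activity was read by luminescence 30 min after ONE-Glo addition; signal suppression marked inhibition of damage-induced ELG1 function.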
VP16 counter: Gal4-VP16 reporter inhibition counter-screen; Drosophila S2 Gal4-VP16 UAS-luciferase, luminescence, 20 h; 310,000 compounds, 3.5% hits; Potency, µM (series often up to 53.6 µM), usual class: inhibitors;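 also: Gal4-VP16 expression switched on by copper sulfate through the metallothionein promoter; nearly all actives have a fitted effect of over 50% in size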
p53 reactivation: re-activators of mutant p53 | H1299 p53-A138V BP100-luciferase reporter, luminescence, 24 h | Potency, µM (highest dose often 92.2 µM), most hits filed as activators | 320,000 compounds, 0.063% hits | AID 504706; also: nearly all actives have a fitted effect of over 45% in size
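p53-null H1299 cells stably carrying temperature-sensitive p53-A138V and a BP100-luciferase reporter were pinned with compounds (4-point, 1:5 series) and held 24 hrs at 37 deg C. Luminescence was read 10 min after detection reagent.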
RORgamma inh: inhibitors of mouse ROR gamma transcriptional activity | 310,000 compounds, 5.4% hits | Drosophila S2 Gal4-RORgamma UAS-luciferase reporter, 20 h | AID 2551 | P51450 | Potency, µM (series often up to 53.6 µM), usual class: inhibitors; also: nearly all actives have a fitted effect of over 60% in size
Target sequence (P51450 whole entry, looked up, the tested form may be a part): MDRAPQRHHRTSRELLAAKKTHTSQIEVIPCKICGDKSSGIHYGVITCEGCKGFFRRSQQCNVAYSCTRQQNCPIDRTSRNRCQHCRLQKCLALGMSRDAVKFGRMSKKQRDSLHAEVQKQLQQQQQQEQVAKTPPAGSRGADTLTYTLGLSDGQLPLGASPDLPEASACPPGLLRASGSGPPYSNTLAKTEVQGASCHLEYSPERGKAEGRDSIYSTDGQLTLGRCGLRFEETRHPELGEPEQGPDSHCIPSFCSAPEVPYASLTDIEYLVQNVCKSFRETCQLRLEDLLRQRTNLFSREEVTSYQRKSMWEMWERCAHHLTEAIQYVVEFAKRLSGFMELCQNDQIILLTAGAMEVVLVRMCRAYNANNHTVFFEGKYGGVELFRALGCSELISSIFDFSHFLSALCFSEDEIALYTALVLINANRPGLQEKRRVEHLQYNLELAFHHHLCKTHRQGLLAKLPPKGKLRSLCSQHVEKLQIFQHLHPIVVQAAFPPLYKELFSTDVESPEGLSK
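Schneider cells (Drosophila), stable Gal4 DBD–ROR gamma + UAS-luc; 1 hr cmpd preincubation; Cu2+ induction 700 uM final; 20 hr ambient; luminescence.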
A number is an active result; - = inactive; ? = inconclusive; . = not tested or not shown; [ ] = remark or other dose. Unless noted, calls follow the shape of the dose curve; as a rule, active = well fitted curve in the direction sought with a large enough effect; inconclusive = small, poorly fitted or top-dose-only effect, or another doubt; inactive = no such curve, though single readings can be large; an effect the other way counts as inactive or inconclusive.

SMILES	BRCA1 expr up	Giardia killer	ELG1 DNA repair	VP16 counter	p53 reactivation	RORgamma inh
COc1ccccc1CN1CC(C(=O)NCCN2CCOC2=O)CCC1=O (configuration not stated)	-	-	-	-	-	-
CCOc1cccc(/C=N/Nc2ccc(S(=O)(=O)N(CC)CC)cn2)c1O	-	-	-	3.2µM	-	1µM
O=C(OC(c1ccccc1)c1nccc2ccccc12)c1cc([N+](=O)[O-])cc([N+](=O)[O-])c1 (configuration not stated)	-	-	-	-	?	-
CCc1ccccc1NC(=S)NCc1ccc2c(c1)OCO2	-	-	?	11µM	-	6.3µM
CCNC1=C(Cl)C(=O)c2ccccc2C1=O	-	-	-	-	-	?
CCOC(=O)c1ccc(N2Cc3ccccc3C2=NC(=O)c2cccs2)cc1	10µM	-	?	-	?	-
COc1ccc(N=C2S/C(=C\c3cc(C)n(C)c3C)C(=O)N2CC(C)C)cc1	-	-	?	-	-	-
Cn1c(-c2c(N)n(-c3ccccc3)c3nc4ccccc4nc23)nc2ccccc21	-	-	?	3.55µM	-	1.12µM
COc1ccc(C(=O)CC(=O)C(=O)Nc2ccc(C)c(C)c2)cc1	-	-	-	?	-	13µM
Cc1nc(SCC(=O)c2ccccc2)c(C#N)c(-c2ccco2)c1C(=O)NCc1ccco1	-	-	?	5µM	-	5.6µM
COc1cc(N(C)C)c([N+](=O)[O-])cc1C(=O)NC(C)CNc1ccc([N+](=O)[O-])cc1Cl (configuration not stated)	-	-	?	-	-	-
CC1CCN(S(=O)(=O)c2ccc3[nH]c(=O)cc(C(=O)O)c3c2)CC1	-	-	-	-	-	-
CC(C)(C)c1cc(-c2csc(Nc3ccccc3)[n+]2Cc2ccc(C(=O)O)cc2)cc(C(C)(C)C)c1O	-	-	16.4µM	-	-	-
CCn1ccnc1CN(C)Cc1cn(-c2ccc(C)cc2)nc1-c1cccc(C)c1	-	-	-	10µM	-	1.58µM
CSc1nsc(SC)c1NC(=O)Nc1ccccn1	-	-	-	-	-	-
Cc1ccc(NC(=O)c2ccc([N+](=O)[O-])o2)cc1S(=O)(=O)N1CCOCC1	-	-91	?	-	-	-
COc1ccc(Nc2nc(-c3cccs3)cs2)c(OC)c1	-[1.84 µM]	-	?	-	?	-
CN(CCc1cnn(C)c1)Cc1nc(CC2CC2)no1	-	-	-	-	-	-
O=C(C1CCN(c2ccc(N3CCOCC3)nn2)CC1)N1CCN(c2ccc(F)cc2)CC1	-	-	16µM	-	-	-
COc1cc(-c2ccc3sc(-c4ccsc4)c(C#CCO)c3c2)cc(OC)c1OC	-	-	9.2µM	.	-	.
c1cncc(-c2nnc(-c3cccs3)o2)c1	14µM	-	?	-	-	-
CC(=O)c1sc(N/N=C\c2cccc(Br)c2)nc1C	-	-	?	?	?	?
Clc1cccc(N/N=C(\Cc2nc3ccccc3[nH]2)c2ccccc2)c1	-	-	?	-	?	17.8µM
O=C(Nc1ccc2c(c1)C(=O)OC2)c1ccc(Cl)cc1Cl	-	-	?	-	-	-
COC(=O)c1ccc(OC)c(CN2CCCN(Cc3ccc(F)cc3)S2(=O)=O)c1	-	-	13µM	-	-	-
SMILES	BRCA1 expr up	Giardia killer	ELG1 DNA repair	VP16 counter	p53 reactivation	RORgamma inh
CC(C)Oc1ccc(CNC(=O)C2CCN(C(=O)N3CCOc4ccccc43)CC2)cc1	-	-	?	-	.	-
CCOc1ccc2nc(NCCNC(=O)c3cc(OC)c(OC)c(OC)c3)c(C#N)cc2c1	-	-	13µM	-	-	-
CCc1nnc(NC(=O)c2ccc(S(=O)(=O)N3CCCc4ccccc43)cc2)o1	-	-	?	0.56µM	-	0.35µM
CCCCn1c(CNC(=O)C(C)(C)C)nc2ccccc21	-	-	-	?	-	13µM
O=C(C1CCN(S(=O)(=O)c2cccc3cccnc23)CC1)N1CCCC1	-	-	-	-	-	-
COc1ccc(Cc2nnc(NC(=O)c3c(-c4ccccc4)noc3C)s2)cc1OC	.	.	-	-	-	?
Cc1ccc(NC(=S)NCc2ccc(Cl)cc2)c(OC(F)F)c1	-	-	-	5.01µM	-	6.31µM
Cc1nnc(NC(=O)CSc2nnc(-c3ccco3)o2)s1	-	-	-	5µM	-	1.6µM
COc1ccc(OCC(=O)Nc2nc3ccc(NC(C)=O)cc3s2)cc1	-	-	?	-	-	-
CC1CCCC(NC(=O)COC(=O)/C=C/c2ccc3c(c2)OCO3)C1C (configuration not stated)	-	-	-	-	-	-
CC1=CC(C)(C)N2C(=O)C3(C(C#N)=C(N)OC4=C3C(=O)CCC4)c3c(C)c(C)cc1c32 (configuration not stated)	-	-	-	-	-	-
O=C(N/N=C/C(Br)=C/c1ccccc1)c1ccc([N+](=O)[O-])cc1	-	-	-	-	-	13µM
CCOC(=O)N1CCC(NC(=O)c2cc(COc3ccccc3SC)on2)CC1	-	-	-	-	-	-
CCc1ccc2c(c1)NC(=O)C2(C)Cc1ccc(Cl)s1 (configuration not stated)	-	.	.	.	.	.
CCCCn1nnnc1C(c1ccccc1)N1CCN(c2ncccc2C(F)(F)F)CC1 (configuration not stated)	-	.	.	.	.	.
CCN(CC(=O)NC(c1ccccc1)c1ccccc1)Cc1nc2ccccc2c(=O)[nH]1	-	-	-	11µM	-	2.5µM
Cn1c(=O)c2c(nc(N/N=C/c3ccc(OC(=O)c4ccco4)cc3)n2Cc2ccccc2)n(C)c1=O	-	-	20.6µM	?	-	-
CC(C)/C=C1\CCCCC1N(C)C(=O)NC(C)C (configuration not stated)	-	-	-	-	-	-
Cc1ccc(NC(=O)CC2S/C(=N/N=C/C=C/c3ccccc3)NC2=O)cc1Cl (configuration not stated)	-	-	-	4µM	-	4µM
Cc1ccc(C)c(NC(=O)CCOc2ccccc2)c1	-	-	-	-	-	-
O=C(N/N=C/c1cccs1)c1cc(-c2ccncc2)nc2ccccc12	?	-	-	7.1µM	-	5µM
COc1cc2c(cc1OC)C(NNC(=O)c1ccc(Br)o1)=NC(C)(C)C2	-	-	?	-	-	-
Cc1ccc(Cl)c(N/C=C/C(=O)c2ccccc2)c1	-	-	?	?	40µM	-
Oc1ccc(Br)cc1C=Nc1cccn2cc(-c3ccccc3)nc12	6.3µM	-	?	-	?	?
COc1ccc(C2CC(=O)N(CC(=O)Nc3cccc(C)c3C)c3ccccc3S2)cc1OC (configuration not stated)	-	.	.	.	.	.
SMILES	BRCA1 expr up	Giardia killer	ELG1 DNA repair	VP16 counter	p53 reactivation	RORgamma inh
CCC1CCC(C(=O)NNC(=O)c2cc(-c3ccco3)[nH]n2)CC1 (configuration not stated)	-	-	-	-	-	-
O=C(Nc1ccc(F)cc1)Nc1nnc(COc2ccccc2F)s1	-	-	?	-	-	-
COc1ccc(OC(=O)/C=C/c2ccc([N+](=O)[O-])cc2)cc1	-	-	-	8.91µM	-	?
COCCN1Cc2cccc(C(=O)Nc3cccc(-c4nc5ccccc5[nH]4)c3)c2C1=O	-	-	4.1µM	-	-	-
COc1ccc2[nH]c(=O)c(CN(CCN(C)C)C(=O)NCc3ccccc3)cc2c1	-	-	-	-	-	-
COC(=O)N/N=C(\C)c1cccc(C(F)(F)F)c1	-	-	-	-	-	-
COc1ccc2c(c1)OCc1c-2oc2cc(OC)ccc12	.	.	.	?	.	-

Screens from PubChem BioAssay.
